Binding signal data for five sequences are collected here from publication PMC8384837, “Expanding the binding specificity for RNA recognition by a PUF domain”.

Common to all, as to assay: yeast three-hybrid, YBZ-1, SC-Leu-His + 0.5 mM 3-AT, 4 days
What all share (details): tags: N-Gal4 AD-HA kept; label: inside an RPR1-promoter hybrid RNA with tandem MS2 sites; ssRNA

The target of one assay is PUM1 PUF domain R4-AFP (Homo sapiens, UniProt Q14671 828-1176, N971A;H972F;Q975P). A digest of the protocol:
(§1)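 The interaction score is the log change in how often each variant appears, from input to selection. Frequencies came from PCR-amplified, Illumina-sequenced repeat regions of Pumilio-1 PUF domain libraries grown in strain YBZ-1 (LexA–MS2 coat fusion, HIS3 reporter) alongside matching RNA elements. Input plates were SC-Leu and selection plates were SC-Leu-His + 0.5 mM 3-AT, each for four days, and the log2 calculation used a pseudocount of 1 where a variant was absent.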

The target in a further assay is PUM1 PUF domain R4-VNA (Homo sapiens, UniProt Q14671 828-1176, N971V;H972N;Q975A). A digest of the protocol: as §1
The next assay has as its target PUM1 PUF domain R3-RVR (Homo sapiens, UniProt Q14671 828-1176, C935R;R936V;Q939R). A digest of the protocol:
as §1

Another assay addresses PUM1 PUF domain R3-YFE (Homo sapiens, UniProt Q14671 828-1176, C935Y;R936F;Q939E). Put shortly: as §1
The next assay addresses PUM1 PUF domain R1-SRR (Homo sapiens, UniProt Q14671 828-1176, Q867R). A digest of the protocol: as §1
The next assay concerns the target PUM1 PUF domain R1-GVR (Homo sapiens, UniProt Q14671 828-1176, S863G;R864V;Q867R). Put shortly: as §1
A further assay concerns the target PUM1 PUF domain R5-QNG (Homo sapiens, UniProt Q14671 828-1176, C1007Q;R1008N;Q1011G). Put shortly: as §1
Another assay has as its target PUM1 PUF domain R5-KQT (Homo sapiens, UniProt Q14671 828-1176, C1007K;R1008Q;Q1011T). A digest of the protocol:
as §1

For the next assay, the target named is T1, PUM1 PUF domain R6-SWE (Homo sapiens, UniProt Q14671 828-1176, N1043S;Y1044W;Q1047E).
T1 sequence: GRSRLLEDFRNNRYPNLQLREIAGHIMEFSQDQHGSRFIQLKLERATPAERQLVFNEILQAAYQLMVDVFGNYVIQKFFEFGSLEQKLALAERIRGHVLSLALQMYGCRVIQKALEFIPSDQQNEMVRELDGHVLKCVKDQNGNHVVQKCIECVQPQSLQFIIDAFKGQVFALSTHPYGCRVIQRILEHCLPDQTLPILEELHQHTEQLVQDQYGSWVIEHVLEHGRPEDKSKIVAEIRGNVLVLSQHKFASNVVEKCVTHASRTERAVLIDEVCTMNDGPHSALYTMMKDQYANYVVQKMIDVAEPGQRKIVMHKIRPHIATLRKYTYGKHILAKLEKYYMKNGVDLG
Put shortly: as §1

Sequence of PUM1 PUF domain R5-KQT (Q14671 828-1176 C1007K/R1008Q/Q1011T): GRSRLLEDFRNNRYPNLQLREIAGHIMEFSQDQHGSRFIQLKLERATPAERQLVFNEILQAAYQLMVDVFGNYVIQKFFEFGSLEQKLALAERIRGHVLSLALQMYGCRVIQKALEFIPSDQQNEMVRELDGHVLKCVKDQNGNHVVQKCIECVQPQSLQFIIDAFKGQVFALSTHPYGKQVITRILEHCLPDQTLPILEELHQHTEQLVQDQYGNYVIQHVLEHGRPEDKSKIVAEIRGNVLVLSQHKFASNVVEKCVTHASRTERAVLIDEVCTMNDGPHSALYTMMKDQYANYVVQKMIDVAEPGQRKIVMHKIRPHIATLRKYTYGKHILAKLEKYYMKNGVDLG
Sequence of PUM1 PUF domain R4-AFP (Q14671 828-1176 N971A/H972F/Q975P): as the sequence (Q14671 828-1176 C1007K/R1008Q/Q1011T) above, with N144A, H145F, Q148P, K180C, Q181R, T184Q counted along it

Turning to “GGCUAGAACUAGUGGAUCCCCCGGCGCCCGGCGGCUCGAGCCCGGGUAAGUGUAUAUAGUCUGCAUGCCGCCGGGCGCCAUGCCUGCAGGUCGACUCUAGAAAACAUG”, the values for the binding signal with PUM1 PUF domain R4-AFP and with PUM1 PUF domain R4-VNA were 5 log2 enrichment (interaction score) and 3.11 log2 enrichment (interaction score), respectively.
On to “GGCUAGAACUAGUGGAUCCCCCGGCGCCCGGCGGCUCGAGCCCGGGUAAGUGUAAGUAGUCUGCAUGCCGCCGGGCGCCAUGCCUGCAGGUCGACUCUAGAAAACAUG”, for which the binding signal is 1.73 log2 enrichment (interaction score) with PUM1 PUF domain R3-RVR and 5.72 log2 enrichment (interaction score) with PUM1 PUF domain R3-YFE.
Take “GGCUAGAACUAGUGGAUCCCCCGGCGCCCGGCGGCUCGAGCCCGGGUAAGUGUAAAUCGUCUGCAUGCCGCCGGGCGCCAUGCCUGCAGGUCGACUCUAGAAAACAUG”: the binding signal with PUM1 PUF domain R1-SRR is 3.51 log2 enrichment (interaction score); with PUM1 PUF domain R1-GVR it was 3.35 log2 enrichment (interaction score).
Turning to “GGCUAGAACUAGUGGAUCCCCCGGCGCCCGGCGGCUCGAGCCCGGGUAAGUGUUAAUAGUCUGCAUGCCGCCGGGCGCCAUGCCUGCAGGUCGACUCUAGAAAACAUG”, the binding signal is 2.88 log2 enrichment (interaction score) with PUM1 PUF domain R5-QNG and 2.84 log2 enrichment (interaction score) in the assay with PUM1 PUF domain R5-KQT.
For “GGCUAGAACUAGUGGAUCCCCCGGCGCCCGGCGGCUCGAGCCCGGGUAAGUGAAAAUAGUCUGCAUGCCGCCGGGCGCCAUGCCUGCAGGUCGACUCUAGAAAACAUG”, the binding signal with PUM1 PUF domain R6-SWE is 4.09 log2 enrichment (interaction score).
